For 26 compounds, growth results are on record in PubChem BioAssay (NCI).

Molecules are shown by their SMILES. About 83,000 compounds went through this panel and 20% of them were active in at least one assay; those are over-represented in the sample as a whole.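 Treatment: one concentration, 48 hours, 96-well format. Scoring: percent growth, with anything below 10 considered active.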 A number with no mark means an inactive call. The source made the active and inactive calls.

Holding throughout (assay): NCI-60 one-dose screen, 48 h (100 = growth as untreated, 0 = no growth, -100 = all killed)
Holding throughout (settings): 10 µM unless noted

In assay [1] the test system is NCI-H23 lung.
For assay [2], the system named is NCI-H226 lung.
The subject of assay [3] is NCI-H322M lung.
Assay [4] has as its system HOP-62 NSCLC.
In assay [5] the test system is NCI-H460 lung.
The test system of assay [6] is HOP-92 NSCLC.
The subject of assay [7] is NCI-H522 lung.
Assay [8] deals with A549/ATCC NSCLC.
The test system of assay [9] is 786-0 renal.
Assay [10] has as its system COLO 205 colon.

`COc1ccc(-c2cc3c(C)nc(N)nc3n(C3CCC(OCCO)CC3)c2=O)cn1` (stereo not given): the growth was 15% in assay [1]; -0.55% (active) in assay [2]; -36.4% (active) in assay [3]; -21.9% (active) in assay [4]; 6.78% (active) in [5]; -32.2% (active) in assay [6]. The growth was -1.92% (active) in assay [7], -38.4% (active) in assay [8], -24.1% (active) in assay [9] and -61.1% (active) in [10].
Regarding `COc1ccc2c(CCCCC(c3ccccc3)c3ccccc3)c3[n+](cc2c1OC)CCc1cc2c(cc1-3)OCO2`, the growth in assay [1] is -66.5% (active); in [2] it was -55% (active); in assay [3], 11.1%; in assay [4], -42.7% (active); in assay [5], -83% (active); in [6], -72.7% (active). The growth in [7] is -57.5% (active); in assay [8], -22.5% (active); in assay [9] it was -75.8% (active); in assay [10], -77.3% (active).
For `COc1ccc(Cl)c(Nc2nc3ccccc3nc2NS(=O)(=O)c2cccc(NC(=O)C(C)(C)N)c2)c1`, the growth in assay [1] was 64.5%; in assay [2] it was 71.4%; in [3], 35.1%; in [4] it was 39.4%; in assay [5], 38%; in [6] it was -1.2% (active). For the same compound, the growth was 49% in [7], 32.4% in assay [8], 16.7% in [9] and 21.8% in assay [10].
Regarding `O=C(O)c1ccc2c(c1)nc(Nc1cccc(Cl)c1)c1ccncc12`, the growth in assay [1] is 2.72% (active); in [2], 3.78% (active); in assay [3] it was -25.5% (active); in [4], -1.83% (active); in [5], 14.7%; in assay [6], -20.3% (active). Further, the growth in assay [7] is -35.7% (active); in assay [8] it was 27.8%; in [9], 17.5%; in assay [10] it was -16.8% (active).
`O=C(/C=C/c1ccc2c(c1)OCO2)c1c(O)c2ccccc2oc1=O`: the growth in assay [1] is 102%; in [2] it was 107%; in assay [3], 107%; in assay [4], 80.9%; in assay [5] it was 103%; in assay [6], 103%. The growth was 75.7% in [7], 76.5% in assay [8], 99.8% in assay [9] and 99.3% in [10].
Turning to `COc1ccc(C2CC(=O)c3c(O)c(OC)c(OC)c(OC)c3O2)c(O)c1` (stereo not given), the growth was 27.5% in assay [1]; 66.8% in [2]; 51.4% in assay [3]; 64.9% in assay [4]; 9.27% (active) in assay [5]; 77.9% in assay [6]. Also, the growth in assay [7] was 12%; in assay [8] it was 28.1%; in assay [9], 47.2%; in assay [10], 57.3%.
For the compound `C=CCn1c(=O)c2cnc(Nc3ccc(N4CCN(C)CC4)cc3)nc2n1-c1cccc(C(C)(C)O)n1`, the growth is 2.22% (active) in assay [1]; 40% in assay [2]; 14.1% in [3]; 2.56% (active) in assay [4]; 12% in assay [5]; 49.2% in assay [6]. Also, the growth in assay [7] was -45.8% (active); in [8] it was 15.9%; in assay [9] it was 14%; in assay [10], -29.5% (active).
With `Cc1cc(C2(c3ccc(O)c(C)c3)OS(=O)(=O)c3ccccc32)ccc1O`, the growth in assay [1] is 101%; in [2], 97.9%; in assay [3], 103%; in [4] it was 107%; in assay [5] it was 103%; in assay [6], 78.6%. Moreover, the growth in assay [7] is 115%; in [8] it was 101%; in assay [9], 112%; in [10], 96.3%.
Consider `N#Cc1c(NC(=O)c2cccs2)[n+]([O-])c2ccc(F)cc2[n+]1[O-]`, for which the growth is 98.5% in [1]; 88.6% in assay [2]; 99.1% in [3]; 68.1% in assay [4]; 99.1% in assay [5]; 73.3% in [6]. Also, the growth was 87% in assay [7], 106% in [8], 103% in [9] and 86.1% in assay [10].
Consider `O=C(Nc1ccc(Nc2ncnc3sc4c(c23)CCOC4)cc1)Nc1ccc(Cl)c(C(F)(F)F)c1`, for which the growth in assay [1] is 86%; in assay [2] it was 103%; in assay [3], 102%; in assay [4], 116%; in assay [5] it was 99.7%; in assay [6], 89%. For the same compound, the growth in [7] is 66.5%; in [8], 99.3%; in assay [9], 107%; in [10], 104%.
For `COC(=O)[C@@H](OC)[C@@H]1Cc2cc3cc(OC4CC(OC5CC(O)C(O)C(C)O5)C(O)C(C)O4)c(C)c(O)c3c(O)c2C(=O)[C@H]1OC1CC(OC2CC(OC3CC(C)(O)C(O)C(C)O3)C(O)C(C)O2)C(O)C(C)O1` (stereo not given in full), the growth was -47.3% (active) in assay [1]; -41.9% (active) in [2]; 12.3% in assay [3]; 6.33% (active) in [4]; 4.95% (active) in assay [5]; -15.6% (active) in [6]. Moreover, the growth was -30.3% (active) in assay [7], 8.71% (active) in assay [8], 9.07% (active) in assay [9] and -37.2% (active) in [10].
Regarding `Cc1cc(N2CCCC2)nc(N(CCCNc2ccnc3cc(Cl)ccc23)Cc2ccc3c(c2)OCO3)n1`, the growth is 20.9% in assay [1]; 50.4% in assay [2]; 8.23% (active) in assay [3]; -17.4% (active) in [4]; 5.83% (active) in assay [5]; -36% (active) in assay [6]. The growth in [7] is -28.1% (active); in [8] it was 13.2%; in [9], -88.8% (active); in assay [10] it was -73.8% (active).
Turning to `CCCC(=O)OCC1OC(n2cnc3c(=S)nc[nH]c32)C(OC(=O)CCC)C1OC(=O)CCC` (stereo not given), the growth in [1] was 29.4%; in [2], 32.5%; in assay [3], 35.4%; in assay [4] it was 24.1%; in assay [5], 54.9%; in assay [6] it was 17.9%. Further, the growth in assay [7] is -12.7% (active); in [8], 83.9%; in assay [9], 22.3%; in assay [10] it was 67.3%.
Consider `CC1(O)CCC2CC3OC3(C)CCC3OC3(C)C(O)CC1C2(C)C` (stereo not given), for which the growth in [1] is 96%; in assay [2], 115%; in assay [3] it was 115%; in assay [4], 116%; in [5], 120%; in assay [6], -15.9% (active). Moreover, the growth was 97.6% in assay [7], 92.8% in assay [8], 104% in assay [9] and 109% in [10].
Turning to `COc1ccc(/C(C)=C(\c2ccc(Cl)cc2)c2ccc(OCCN3CCCCCC3)cc2)cc1`, the growth was 51.3% in assay [1]; 60.6% in assay [2]; 79.5% in assay [3]; 48.4% in [4]; 32.3% in assay [5]; 79.5% in [6]. In addition, the growth in assay [7] was 51.5%; in assay [8] it was 39.4%; in assay [9], 59.7%; in assay [10] it was 17.2%.
In the case of `CSc1nc2ncncc2[nH]1`, the growth is 101% in assay [1]; 92.5% in [2]; 102% in [3]; 82.5% in [4]; 110% in [5]; 153% in [6]. For the same compound, the growth was 101% in assay [7], 103% in assay [8], 93.9% in assay [9] and 120% in assay [10].
`Cc1ccc(-c2nc3ccc(Cl)cn3c2NC2CCCCC2)o1`: the growth is 81.3% in [1]; 84.5% in assay [2]; 93.1% in [3]; 87% in assay [4]; 97.6% in assay [5]; 73.1% in assay [6]. Further, the growth in assay [7] was 57.3%; in assay [8], 79.5%; in [9], 87.8%; in [10], 79.6%.
On to `CCc1nc2cc(/C=C/C(=O)NO)ccc2c(=O)n1CCc1ccc(F)cc1`, for which the growth is 1.11% (active) in [1]; 20.3% in assay [2]; 18.6% in [3]; -11.8% (active) in assay [4]; 4.24% (active) in assay [5]; -4.03% (active) in [6]. Besides, the growth in assay [7] is 3.72% (active); in assay [8] it was 7.13% (active); in assay [9], -23% (active); in assay [10], -35.7% (active).
Consider `COc1cccc(Nc2ncnn3ccc(CN4CC[C@@H](N)[C@H](O)C4)c23)c1`, for which the growth was 36.3% in assay [1]; 5.97% (active) in assay [2]; 0.241% (active) in [3]; 18.7% in [4]; 73.8% in [5]; 26.3% in assay [6]. Also, the growth in assay [7] was 14.4%; in assay [8] it was 12.1%; in [9], 13.1%; in assay [10] it was 34.6%.
As for `CN1CCN(c2nc(C3=C(c4c[nH]c5ccccc45)C(=O)NC3=O)c3ccccc3n2)CC1`, the growth in [1] was 70.1%; in assay [2], 73.8%; in [3], 29.2%; in [4] it was 44.3%; in assay [5], 87.5%; in assay [6], 80.7%. The growth is 68% in assay [7], 51.7% in assay [8], 92.8% in assay [9] and -2.65% (active) in assay [10].
In the case of `COC1CCC(N2C(=O)CNc3ncc(-c4ccc(C(C)(C)O)nc4)nc32)CC1` (stereo not given), the growth in [1] was 15.8%; in assay [2], 8.08% (active); in assay [3], -5.65% (active); in assay [4], 5.54% (active); in [5] it was 12.4%; in assay [6], -12% (active). Also, the growth was -10.3% (active) in [7], 2.75% (active) in [8], 6.56% (active) in assay [9] and -7.31% (active) in assay [10].
For `O=C(O)c1ccc(Nc2ncc3c(n2)-c2ccc(Cl)cc2C(c2c(F)cccc2F)=NC3)cc1`, the growth was 64.9% in assay [1]; 51.7% in [2]; 89% in [3]; 37.7% in [4]; 39.5% in assay [5]; 54.4% in assay [6]. In addition, the growth in [7] is 29.9%; in assay [8] it was 30%; in [9], 63%; in assay [10], 2.8% (active).
As for `COc1cccc(NC(=O)Nc2ccc(Nc3ncnc4sc5c(c34)CCN(C(=O)CCl)C5)cc2)c1`, the growth is 96.7% in assay [1]; 88.9% in [2]; 96.8% in [3]; 88.7% in [4]; 98.1% in [5]; 97.1% in [6]. Moreover, the growth is 71.6% in assay [7], 91% in assay [8], 103% in assay [9] and 104% in assay [10].
As for `O=c1[nH]c(N2CCOCC2)nc2scc(-c3ccccc3)c12`, the growth in assay [1] was 87.2%; in assay [2], 97.2%; in assay [3] it was 95%; in [4], 91.3%; in assay [5], 110%; in assay [6] it was 79.7%. Further, the growth in assay [7] is 77%; in assay [8], 86.8%; in assay [9] it was 95.2%; in assay [10], 101%.
`O=C(O)C1(Cc2cccc(Nc3nccs3)n2)CCC(Oc2cccc(Cl)c2F)CC1` (stereo not given): the growth in assay [1] was 66%; in assay [2] it was 82.8%; in [3], 76.4%; in assay [4], 49.8%; in [5], 15.2%; in assay [6], 102%. Further, the growth in assay [7] was -3.77% (active); in assay [8] it was 41.9%; in [9], 75%; in assay [10], 59.5%.
Consider `C=CC[n+]1c(/C=C/C=C2\N(C)c3ccccc3C2(C)C)sc2ccc(OC)cc21`, for which the growth in [1] was 11.6%; in assay [2] it was 10.8%; in [3], 26.2%; in assay [4] it was 14.4%; in [5], 7.84% (active); in assay [6] it was -4.42% (active). In addition, the growth is 3.52% (active) in [7], 16.6% in [8], 26.8% in [9] and -37.4% (active) in [10].
